The list is not random: actives were taken first. Their share in the collection is about 1.3%.
Apoferritin bind = candidate novel general anesthetic via apoferritin binding | P02791 | AID 485281 | actives 0.074% (n = 350,000) | Potency, µM (series often up to 77.5 µM), for inactives: top-dose activity change, negative = displacement, most hits filed as inhibitors | apoferritin/1-aminoanthracene competitive binding, fluorescence; note: potency is the fitted concentration of half-maximal effect; % is set by controls: 0 for no effect and ±100 for the full control effect; nearly all actives have a fitted effect of over 20% in size
Target sequence (P02791 2-175 limits assumed): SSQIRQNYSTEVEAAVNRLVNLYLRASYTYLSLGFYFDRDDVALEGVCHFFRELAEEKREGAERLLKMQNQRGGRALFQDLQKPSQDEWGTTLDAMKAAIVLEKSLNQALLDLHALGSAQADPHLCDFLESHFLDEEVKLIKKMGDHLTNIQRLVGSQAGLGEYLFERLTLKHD
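In PBS, apoferritin at 10 uM is loaded with 1-AMA from a 50% saturated solution. After 10 min of compound exposure at ambient temperature, reduced 535 nm fluorescence indicates probe displacement.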
TrxR1 inh = blocks rat thioredoxin reductase 1 | O89049 | recombinant rTrxR1, NADPH fluorescence consumption, selenite substrate | Potency, µM (titrated, usually from 114 µM), inactives show top-dose activity change, negative = inhibition, most hits filed as inhibitors | actives 1% (n = 390,000) | AID 588453; note: potency is the fitted concentration of half-maximal effect; % is set by controls: 0 for no effect and ±100 for the full control effect; nearly all actives have a fitted effect of over 65% in size
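Rat TrxR1 (90 nM in the dispensed reagent) was pre-reduced with 400 uM NADPH for 5 min at room temperature, then incubated with compound for 15 min. After 400 uM selenite was added, NADPH fluorescence (Ex 340/Em 450 nm) was followed for 8 min.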
PKM2 activator = activators of human pyruvate kinase M2; purified PKM2, Kinase-Glo ATP luminescence, activation; response scale: 0% is enzyme alone, no compound; Potency, µM (series often up to 57.5 µM), inactives show at the top dose activation, hits mostly activators; actives 0.34% (n = 260,000); note: potency is the fitted concentration of half-maximal effect; % is set by controls: 0 for no effect and ±100 for the full control effect; nearly all actives have a fitted effect of over 55% in size
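hPK-M2, >95% pure; 0.1 mM ADP / 0.5 mM PEP final; imidazole pH7.2 buffer w/ 7 mM MgCl2, 50 mM KCl; 1 h RT; Kinase-Glo lum. Intermediate enzyme activity for dual inhibitor/activator qHTS.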
GALK inh = inhibitors of human galactokinase; P51570; Purified GALK, Kinase-Glo residual ATP luminescence; Potency, µM (highest dose often 57.5 µM), for the others: top-dose activity change, negative = inhibition, hits mostly inhibitors; actives 0.007% (n = 270,000); note: potency is the fitted concentration of half-maximal effect; % is set by controls: 0 for no effect and ±100 for the full control effect
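Human GALK (5 nM) with 35 uM ATP and 100 uM galactose in 20 mM HEPES pH 8.0, 5 mM MgCl2, 60 mM NaCl, 1 mM DTT, 0.01% BSA. After 1 h at room temperature, leftover ATP was read by Kinase-Glo Plus luminescence.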
TrxR1 substrate = substrates of rat thioredoxin reductase 1 | O89049 | purified TrxR1 substrate turnover, NADPH consumption readout | Potency, µM (doses to about 114 µM), for inactives: at the highest dose activity change, negative = substrate turnover | actives 0.01% (n = 390,000) | AID 588456; note: potency is the fitted concentration of half-maximal effect; % is set by controls: 0 for no effect and ±100 for the full control effect; nearly all actives have a fitted effect of over 50% in size
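Rat TrxR1, dispensed at 90 nM, was prereduced with 400 uM NADPH (final) for 5 min at ~22 deg C, then incubated with compound 15 min before 400 uM selenite. A first-read NADPH fluorescence drop versus no-compound background flagged substrates.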
mIDH1 inhibitor = blocks human mutant IDH1 R132H enzyme; Potency, µM (highest dose often 76.6 µM), without a hit: at the highest dose activity change, negative = inhibition, most hits filed as inhibitors; AID 602179; O75874; actives 0.093% (n = 390,000); IDH1-R132H enzyme, NADPH consumption, diaphorase/resazurin fluorescence; note: potency is the fitted concentration of half-maximal effect; % is set by controls: 0 for no effect and ±100 for the full control effect; nearly all actives have a fitted effect of over 65% in size
Target sequence (O75874 whole entry R132H, stated change not applied): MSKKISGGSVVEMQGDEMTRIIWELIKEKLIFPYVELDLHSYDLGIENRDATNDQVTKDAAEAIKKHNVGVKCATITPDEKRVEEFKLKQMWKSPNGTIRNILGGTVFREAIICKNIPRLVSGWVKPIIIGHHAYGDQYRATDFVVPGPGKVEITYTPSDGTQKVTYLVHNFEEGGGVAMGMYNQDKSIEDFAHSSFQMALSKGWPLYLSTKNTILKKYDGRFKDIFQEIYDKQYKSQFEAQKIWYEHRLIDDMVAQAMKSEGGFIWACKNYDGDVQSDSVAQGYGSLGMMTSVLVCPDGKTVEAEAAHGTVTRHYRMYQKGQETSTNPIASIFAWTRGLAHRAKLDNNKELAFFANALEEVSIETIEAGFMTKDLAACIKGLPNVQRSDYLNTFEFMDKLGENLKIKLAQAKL
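IDH1-R132H (0.5 ug/mL dispensed) in pH 7.5 Tris buffer was preincubated 30 min with compound, then given a substrate mix of 0.016 mM NADPH and 2 mM alpha-KG for 80 min at room temperature; remaining NADPH was read by diaphorase/resazurin fluorescence.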
IDH1 autofl = autofluorescence interference, mutant IDH1 hit counter-screen; 750 tested, under 10 active; AID 623980; inhibition of signal, % at 51.2 µM; Resorufin detection reagent fluorescence interference, cell-free; shares compounds with mIDH1 inhibitor;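 note: 0% = wells with normal resorufin and full inhibition = wells lacking resorufin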
IDH1 WT = selectivity of mutant IDH1 inhibitors: human wild-type IDH1; shares compounds with mIDH1 inhibitor; WT IDH1 enzyme, NADPH diaphorase/resazurin fluorescence; Potency, µM (top dose mostly 115 µM), without a hit: at the top dose activity change, negative = inhibition, actives largely listed as inhibitors; actives 9% (n = 750);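 note: potency is the fitted concentration of half-maximal effect; 0% = full WT IDH1 enzyme control and full inhibition = no enzyme wells; nearly all actives have a fitted effect of over 55% in size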
Target sequence (O75874 whole entry, looked up): as the sequence (O75874 whole entry R132H, stated change not applied) above, with H132R counted along it
mIDH1 confirm = inhibits human mutant IDH1 enzyme in cherrypick confirmation. IDH1 R132H enzyme, NADPH diaphorase/resazurin fluorescence. Potency, µM (highest dose often 76.6 µM), for inactives: top-dose activity change, negative = inhibition, usual class: inhibitors. shares compounds with mIDH1 inhibitor. actives 83% (n = 750); note: potency is the fitted concentration of half-maximal effect; nearly all actives have a fitted effect of over 50% in size
Starred values were filed as active, the others as inactive; [ ] = dose if it differs, or a comment. Calls come from the whole dose curve; as a rule, active = well fitted curve in the direction sought with a large enough effect; inconclusive = small, poorly fitted or top-dose-only effect, or another doubt; inactive = no such curve, though single readings can be large; an effect the other way counts as inactive or inconclusive.

`Cc1nn(-c2ccccc2)c(Cl)c1CN(C(=O)CCl)c1ccc(Cl)cc1` gave Apoferritin bind 4%, TrxR1 inh 22µM*, PKM2 activator -1%, GALK inh -4%, TrxR1 substrate -10%, mIDH1 inhibitor 52µM*, IDH1 autofl -2, IDH1 WT -2% and mIDH1 confirm 28µM*.
For Cc1ccc(S(=O)(=O)c2cn(Cc3ccccc3)c3cc(N4CCCC4)c(F)cc3c2=O)cc1 the results were Apoferritin bind -12%, TrxR1 inh 56%, TrxR1 substrate 85% and mIDH1 inhibitor 29%.
`Cc1ccc(-c2cc3c(n2-c2ccc(C(=O)O)cc2)CCCC3=O)cc1` gave Apoferritin bind -1%, TrxR1 inh 13%, PKM2 activator -1%, GALK inh 0%, TrxR1 substrate 3%, mIDH1 inhibitor inconclusive, IDH1 autofl -1, IDH1 WT -3% and mIDH1 confirm 35µM*.
O=C(O)c1cccc(NC(=S)NC(=O)c2ccc(-c3ccccc3)cc2)c1 was read as Apoferritin bind -21%, TrxR1 inh -5%[57.1 µM], PKM2 activator 2%, GALK inh -1%, TrxR1 substrate 0%[57.1 µM] and mIDH1 inhibitor 3%.
Screening Cc1occc1C(=O)NCCCCNC(=O)c1ccoc1C returned Apoferritin bind -7%, TrxR1 inh inconclusive, PKM2 activator -9%, GALK inh -1%, TrxR1 substrate -4% and mIDH1 inhibitor 0%.
`CCOc1ccc(C(O)c2nccn2Cc2ccccc2)cc1` (configuration not stated) gave Apoferritin bind -11%, TrxR1 inh 16%, PKM2 activator -2%, GALK inh -1%, TrxR1 substrate 3% and mIDH1 inhibitor -2%.
Screening COc1ccc(OC)c(-c2nnc3n2N=C(c2ccc(OC)c(OC4CCCC4)c2)CS3)c1 returned TrxR1 inh 2%[57.1 µM], TrxR1 substrate -4%[57.1 µM], IDH1 autofl 0, IDH1 WT 2% and mIDH1 confirm 14µM*.
For COc1ccc2c(c1)c1ccc3c(c1n2C)C(=O)C=CC3=O the results were Apoferritin bind -11%, TrxR1 inh inconclusive, PKM2 activator inconclusive, GALK inh -5%, TrxR1 substrate 17%[57.1 µM], mIDH1 inhibitor 35µM*, IDH1 autofl 0, IDH1 WT 138% and mIDH1 confirm 22µM*.
Screening Cc1ccc(-n2ncc3c(=O)[nH]c(SCC(=O)N4CCCc5ccccc54)nc32)cc1 returned Apoferritin bind 41%, TrxR1 inh 12%, PKM2 activator 9%, GALK inh -3%, TrxR1 substrate 9%[57.1 µM], mIDH1 inhibitor inconclusive, IDH1 autofl -6, IDH1 WT 10% and mIDH1 confirm 28µM*.
Screening CCC(C)(C)NC(=O)C(c1ccccc1)N(Cc1cccs1)C(=O)Cn1nnc2ccccc21 (configuration not stated) returned TrxR1 inh 23%, TrxR1 substrate 5%, mIDH1 inhibitor inconclusive, IDH1 autofl 5, IDH1 WT 4% and mIDH1 confirm 16µM*.
`O=C(c1ccco1)N1CCN(c2c(-c3ccccc3)c3cc(Cl)ccc3[nH]c2=O)CC1` gave Apoferritin bind -4%, TrxR1 inh inconclusive, PKM2 activator 6%, GALK inh -5%, TrxR1 substrate 12%, mIDH1 inhibitor inconclusive, IDH1 autofl -7, IDH1 WT -2% and mIDH1 confirm 22µM*.
For O=C(/C=C/c1ccco1)N(Cc1ccccc1)C1CCS(=O)(=O)C1 (configuration not stated) the results were Apoferritin bind -1%, TrxR1 inh -76%, PKM2 activator 25%, GALK inh -1%, TrxR1 substrate 6%[11.4 µM] and mIDH1 inhibitor 3%.
`COc1cccc(-c2coc3c(C)c4oc(=O)c(CCC(=O)O)c(C)c4cc23)c1` gave Apoferritin bind -14%, TrxR1 inh 2%, GALK inh -9%, TrxR1 substrate 9%, mIDH1 inhibitor 26µM*, IDH1 autofl 12, IDH1 WT 35µM* and mIDH1 confirm 25µM*.
Cc1nnc(Sc2cc(NCCCO)c([N+](=O)[O-])c3nonc23)s1 was read as Apoferritin bind -20%, TrxR1 inh inconclusive, PKM2 activator 27%, GALK inh 2%, TrxR1 substrate 6%[57.1 µM] and mIDH1 inhibitor 13%.
Screening O=C(CCl)N=c1sccn1Cc1cccc2ccccc12 returned Apoferritin bind inconclusive, TrxR1 inh inconclusive, PKM2 activator 3%, GALK inh 5%, TrxR1 substrate 5% and mIDH1 inhibitor 8%.
`CCc1cccc(NC(=O)c2cn3c4c(ccc(Cl)c4c2=O)OC(C)C3)c1` (configuration not stated) gave Apoferritin bind -6%, TrxR1 inh 21%, TrxR1 substrate -6% and mIDH1 inhibitor -6%.
`C[C@H](CO)N1C[C@H](C)[C@@H](CN(C)Cc2ccc(Cl)c(Cl)c2)Oc2c(NC(=O)C3CC3)cccc2C1=O` gave TrxR1 inh 8%[57.1 µM], TrxR1 substrate -3%[57.1 µM], mIDH1 inhibitor inconclusive, IDH1 autofl -4, IDH1 WT -9% and mIDH1 confirm 25µM*.
Screening Cn1cc(/C=C/c2ccnc3ccccc23)c2ccccc21 returned TrxR1 inh -20% and TrxR1 substrate -7%.
For Cc1ccc(S(=O)(=O)c2nc(-c3ccccc3Cl)oc2N(C)C)cc1 the results were Apoferritin bind -11%, TrxR1 inh inconclusive, PKM2 activator 16%, GALK inh -4%, TrxR1 substrate 11% and mIDH1 inhibitor 3%.
